Assay results published in the supplement of paper PMC6089552.
Screen size: about 3,200 compounds; about 300 (9.4%) showed activity. The full list was thinned out, with actives kept by preference.

Tested on: A673/TR/shEF
Assay: cell viability (LOESS-normalised, relative to median of negative controls) (log2 ratio); higher = more viable cells (less compound effect), active = hit call of the paper (over 3 MAD below the median)
Settings: treatment time: 72 h
Method in brief: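 Viability of A673/TR/shEF Ewing sarcoma cells was determined by CellTiter-Glo luminescence. The cells, at 1,500 per well in 384-well plates, were grown with or without doxycycline from 24 h before compound addition to switch on EWS-FLI1 shRNA knockdown, then exposed for three days to library compounds at two or more concentrations or to DMSO controls. Signals were LOESS-corrected plate by plate, normalised to the negative-control median and log2-transformed.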

[1] = 0.025 µM, library screen: screen1, EWS-FLI1 expression: high (no doxycycline)
[2] = 0.025 µM, library screen: screen1, EWS-FLI1 expression: low (doxycycline-induced shRNA knockdown)
[3] = 0.25 µM, library screen: screen1, EWS-FLI1 expression: high (no doxycycline)
[4] = 0.25 µM, library screen: screen1, EWS-FLI1 expression: low (doxycycline-induced shRNA knockdown)
[5] = 0.25 µM, library screen: screen2, EWS-FLI1 expression: high (no doxycycline)
[6] = 0.25 µM, library screen: screen2, EWS-FLI1 expression: low (doxycycline-induced shRNA knockdown)
[7] = 2.5 µM, library screen: screen1, EWS-FLI1 expression: high (no doxycycline)
[8] = 2.5 µM, library screen: screen1, EWS-FLI1 expression: low (doxycycline-induced shRNA knockdown)
[9] = 2.5 µM, library screen: screen2, EWS-FLI1 expression: high (no doxycycline)
[10] = 2.5 µM, library screen: screen2, EWS-FLI1 expression: low (doxycycline-induced shRNA knockdown)
[11] = 25 µM, library screen: screen1, EWS-FLI1 expression: high (no doxycycline)
[12] = 25 µM, library screen: screen1, EWS-FLI1 expression: low (doxycycline-induced shRNA knockdown)

Measured: cell viability (log2)

N#CC(C#N)=Cc1cc(O)c(O)c(O)c1
inactive: [1] -0.0494 | [2] 0.0428 | [3] 0.0608 | [4] -0.0659 | [5] 0.269 | [6] 0.131 | [7] -0.0151 | [8] 0.0163 | [9] 0.19 | [10] 0.0774 | [11] 0.0348 | [12] 0.1

N#CC(C#N)=Cc1ccc(O)c(O)c1
inactive: [1] 0.0488 | [2] -0.0484 | [3] 0.042 | [4] -0.0954 | [5] 0.172 | [6] 0.124 | [7] 0.0531 | [8] -0.000697 | [9] 0.143 | [10] 0.061 | [11] -0.0656 | [12] 0.016

N#CC(C#N)=Cc1ccc([N+](=O)[O-])c(O)c1
0.311: [3]
active: [7] -0.131 | [8] -0.169 | [9] -0.559 | [10] -0.298 | [11] -0.408 | [12] -0.158
inactive: [2] 0.0132 | [4] -0.0619 | [5] 0.0683 | [6] 0.016
0.298: [1]

COc1cc(C=C(C#N)C#N)cc(O)c1O
inactive: [5] 0.15 | [6] 0.104 | [9] 0.12 | [10] 0.124

N#CC(C#N)=Cc1cc(O)c(O)c([N+](=O)[O-])c1
active: [7] -0.167 | [11] -0.153
0.283: [3]
inactive: [1] 0.235 | [2] -0.0184 | [4] 0.00958 | [8] -0.0107 | [12] 0.176

N#CC(C#N)=Cc1ccc(O)cc1
inactive: [1] 0.0481 | [2] 0.0237 | [3] 0.0596 | [4] 0.0262 | [7] 0.0426 | [8] 0.0755 | [11] 0.0734 | [12] 0.0191

C[N+](C)(C)CCOC(=O)CBr
inactive: [5] 0.173 | [6] 0.097 | [9] 0.0892 | [10] 0.139

COc1ccc2c(c[n+](C)c3c4cc5c(cc4ccc23)OCO5)c1OC
inactive: [5] 0.273 | [6] 0.121 | [9] 0.106 | [10] 0.0124

CN1CC[C@@]23CCCC[C@@H]2[C@@H]1Cc1ccc(O)cc13
inactive: [5] 0.228 | [6] 0.105 | [9] 0.167 | [10] 0.081

C[C@]12CCC(=O)C=C1CCc1ccc(O)cc12
inactive: [3] 0.081 | [4] -0.029 | [7] 0.111 | [8] 0.113

CC(C)c1cc2c(c(O)c1O)[C@@]1(C(=O)O)CCCC(C)(C)[C@@H]1CC2
inactive: [3] 0.0242 | [4] 0.0347 | [7] 0.115 | [8] 0.191

CCC(C)C(=O)OC1CC2(C)C(c3ccoc3)OC(=O)CC23OC2(C)OC34C(OC(=O)C(C)C)C3(O)C(OC(=O)C5(C)OC5C)C5(C)CC3(O)C(C)(C5CC(=O)OC)C14O2 (stereo not given)
inactive: [3] 0.108 | [4] -0.0058 | [7] 0.0939 | [8] 0.12

CO[C@H]1C[C@H](O[C@H]2CC[C@@]3(C)[C@H](CC[C@@H]4[C@@H]3CC[C@]3(C)[C@@H](C5=CC(=O)OC5)[C@@H](OC(C)=O)C[C@]43O)C2)O[C@@H](C)[C@@H]1O
active: [3] -0.578 | [4] -1.73 | [7] -3.54 | [8] -4.25

CC(=O)OC1CCC2(C)C(CCC3C2CCC2(C)C(C4=CC(=O)OC4)C(OC(C)=O)CC32O)C1 (stereo not given)
inactive: [3] -0.0585 | [4] -0.416
active: [7] -2.02 | [8] -2.26

CC(=O)O[C@@H]1CC[C@@]2(C)[C@@H](CC[C@@H]3[C@@H]2CC[C@]2(C)C(=O)CC[C@@H]32)C1
inactive: [3] 0.0923 | [4] 0.0254 | [7] 0.0362 | [8] 0.0893

C[C@]12CC[C@H](O)C[C@H]1CC[C@@H]1[C@@H]2CC[C@]2(C)[C@@H](C3=CC(=O)OC3)[C@@H](O)C[C@]12O
inactive: [3] 0.0825 | [4] 0.115 | [7] 0.137 | [8] 0.0999

CC(=O)OC1CC(OC2C(O)CC(OC3C(O)CC(OC4CCC5(C)C(CCC6C5CC(O)C5(C)C(C7=CC(=O)OC7)CCC65O)C4)OC3C)OC2C)OC(C)C1OC1OC(CO)C(O)C(O)C1O (stereo not given)
inactive: [3] 0.0557 | [4] -0.286
active: [7] -2.91 | [8] -3.01

C[C@H]1O[C@@H](O[C@H]2[C@@H](O)C[C@H](O[C@H]3[C@@H](O)C[C@H](O[C@H]4CC[C@@]5(C)[C@H](CC[C@@H]6[C@@H]5CC[C@]5(C)[C@@H](C7=CC(=O)OC7)[C@@H](O)C[C@]65O)C4)O[C@@H]3C)O[C@@H]2C)C[C@H](O)[C@@H]1O
active: [3] -0.13 | [4] -0.332 | [7] -1.73 | [8] -1.76

CC(=O)O[C@H]1C[C@@H]2CC[C@@H]3[C@H](CC[C@@]4(C)[C@H]3C[C@H]([N+]3(C)CCCCC3)[C@@H]4OC(C)=O)[C@@]2(C)C[C@@H]1[N+]1(C)CCCCC1
inactive: 0.103 µM, library screen: screen3, EWS-FLI1 expression: high (no doxycycline) 0.0285 | 0.103 µM, library screen: screen3, EWS-FLI1 expression: low (doxycycline-induced shRNA knockdown) 0.0357 | [5] 0.133 | [6] 0.105 | 0.308 µM, library screen: screen3, EWS-FLI1 expression: high (no doxycycline) 0.115 | 0.308 µM, library screen: screen3, EWS-FLI1 expression: low (doxycycline-induced shRNA knockdown) 0.051 | 0.926 µM, library screen: screen3, EWS-FLI1 expression: high (no doxycycline) 0.183 | 0.926 µM, library screen: screen3, EWS-FLI1 expression: low (doxycycline-induced shRNA knockdown) 0.0779 | [9] 0.145 | [10] 0.0752 | 2.8 µM, library screen: screen3, EWS-FLI1 expression: high (no doxycycline) 0.112 | 2.8 µM, library screen: screen3, EWS-FLI1 expression: low (doxycycline-induced shRNA knockdown) 0.0286 | 8.3 µM, library screen: screen3, EWS-FLI1 expression: high (no doxycycline) 0.106 | 8.3 µM, library screen: screen3, EWS-FLI1 expression: low (doxycycline-induced shRNA knockdown) 0.0203 | 25 µM, library screen: screen3, EWS-FLI1 expression: high (no doxycycline) 0.16 | 25 µM, library screen: screen3, EWS-FLI1 expression: low (doxycycline-induced shRNA knockdown) 0.0865

NS(=O)(=O)c1ccc2c(c1)CNCC2
inactive: [5] 0.162 | [6] 0.085 | [9] 0.143 | [10] 0.0805

CC[S+]([O-])CCSP(=O)(OC)OC (stereo not given)
inactive: [3] 0.119 | [4] 0.0126 | [7] 0.119 | [8] 0.0247

NC(=O)c1cc([N+](=O)[O-])cc([N+](=O)[O-])c1
inactive: 0.025 µM, library screen: screen2, EWS-FLI1 expression: high (no doxycycline) 0.148 | 0.025 µM, library screen: screen2, EWS-FLI1 expression: low (doxycycline-induced shRNA knockdown) 0.069 | [3] 0.071 | [4] 0.00829 | [5] 0.134 | [6] 0.0542 | [7] 0.16 | [8] 0.158 | [9] 0.195 | [10] 0.121 | 25 µM, library screen: screen2, EWS-FLI1 expression: high (no doxycycline) 0.244 | 25 µM, library screen: screen2, EWS-FLI1 expression: low (doxycycline-induced shRNA knockdown) 0.114
